# The source made the active and inactive calls. The calls were made as follows: active = hit-call score of the fitted dose curve at least 0.9, where 1 is the maximum; inactive = score below 0.9.
# Read-out: Interleukin-8 (IL8), CXCL8 (gene 3576)
# Experiment: BSK_LPS_IL8: BioMAP Diversity Plus: LPS Assay for Interleukin-8 (IL8) Biomarker Activity (AID 2283078)
# Conditions: primary human HUVEC with PBMC; actives raise or lower the signal
# Procedure: BSK_LPS is a cell-based, multiplexed-readout assay that uses umbilical vein endothelium and peripheral blood mononuclear cells, a human vascular primary cell co-culture, with measurements taken at 24 hours after chemical dosing in a 96-well plate.BSK_LPS_IL8 is an assay component measured in the BSK_LPS assay. It measures IL-8 antibody related to regulation of gene expression using ELISA technology.Data from the assay component BSK_LPS_IL8 was analyzed into 1 assay endpoint. This assay endpoint, BSK_LPS_IL8, was analyzed with bidirectional fitting relative to DMSO as the negative control and baseline of activity. Using a type of binding reporter, gain or loss-of-signal activity can be used to understand changes in the signaling as they relate to the gene CXCL8. Furthermore, this assay endpoint can be referred to as a primary readout, because this assay has produced multiple assay endpoints where this one serves a signaling function. To generalize the intended target to other relatable targets, this assay endpoint is annotated to the cytokine intended target family, where the subfamily is interleukins.
# The levels of cell surface (or secreted, indicated by the prefix "s") biomarker endpoints were measured by ELISA. Overt cytotoxicity to cells in confluent adherent cultures (all systems other than the BT system) was assessed by measuring total protein levels using sulforhodamine B (SRB) staining in parallel cultures at the time of biomarker measurements, indicated as SRB endpoints. For proliferation assays for adherent cell types, individual cell types are cultured at sub-confluence and relative cell numbers quantified by SRB staining at time points optimized for each system (48 h: 3C and CASM3C systems; 72 h: BT and HDF3CGF systems; 96 h: SAg system). SRB was performed by staining cells with 0.1% SRB after fixation with 10% TCA and reading wells at 560 nm.Viability and proliferation of PBMC (T cells) was quantified by Alamar Blue reduction for the SAg and BT systems. For PBMC viability (referred to as PBMC Cytotoxicity within the assay endpoint names), cells were plated (75,000/well in a 96-well plate) and then chemical samples added for 1 h before addition of activators, SEB and TSST-1 (20 ng/mL final concentration each). Cells were incubated for 90 h. Then, Alamar Blue (20 uL/well) (Invitrogen, Cat DAL1100) was added for 6 h, and the plates were read with a fluorescence microplate reader at 546/580 nm (excitation/emission). For PBMC proliferation, cells were plated and activated as above but incubated for only 16 h prior to addition of Alamar Blue. Plates were read after 6 h.
SMILES,outcome,AC50
CC[C@H]1CC[C@H](NCc2cc3c(cc2OC)[C@H]2C[C@H]2C(=O)N3C)[C@H](c2ccccc2)N1,inactive,
Cc1ccc(O)cc1,inactive,
O=C(O)c1cccc(Oc2ccccc2)c1,inactive,
Cc1ccc(N)cc1O,inactive,
CC(=O)c1ccc2c(c1)[C@H](NC(=O)c1ccc(F)cc1)[C@@H](O)C(C)(C)O2,inactive,
C1=CCCC=CCCC=CCC1,inactive,
CC(C)(O)c1coc(S(=O)(=O)NC(=O)Nc2c3c(cc4c2CCC4)CCC3)c1,,0.148 µM (active)
Nc1cccc(N)c1,inactive,
O=C1CCC(N2C(=O)c3ccccc3C2=O)C(=O)N1 (stereo not given),inactive,
COc1cccc(-c2ccc(/C=C\CN3CCCCCC3)cc2Cl)c1,inactive,
O=c1n(CC2CO2)c(=O)n(CC2CO2)c(=O)n1CC1CO1 (stereo not given),,10.8 µM (active)
CC1=CC(=O)CC(C)(C)C1,inactive,
CC(C)CCO,inactive,
COc1ccc2sc(C(=O)Nc3nnn[nH]3)c(OC(C)C)c2c1,,28.5 µM (active)
CCc1cc(SCc2sc(-c3ccc(C(F)(F)F)cc3)nc2CN2CCN(c3ccc(OC)cc3)CC2)ccc1OCC(=O)O,,33.6 µM (active)
C=CCCCCCCCCC(=O)O,inactive,
CCOCCO,inactive,
CC(C)c1cccc(C(C)C)c1N1C(=O)c2ccc(O)cc2C1=O,inactive,
Cc1ccc(S(=O)(=O)O)cc1C,inactive,
NC(=O)NO,inactive,

SMILES,outcome,AC50
CC(O)CN(CCN(CC(C)O)CC(C)O)CC(C)O (stereo not given),inactive,
Cc1ccc(C)c(O)c1,inactive,
C1N2CN3CN1CN(C2)C3,inactive,
CNCc1ccc(NC(=O)c2c[nH]c3c2C(=O)CCC3)cc1,inactive,
O=C1CCCCCN1,inactive,
CCN(C(=O)c1cc(C)cc(OC[C@H](C)Nc2ccncc2)c1)C(C)C,inactive,
CC(=O)OC[C@H]1O[C@@](COC(C)=O)(O[C@H]2O[C@H](COC(C)=O)[C@@H](OC(C)=O)[C@H](OC(C)=O)[C@H]2OC(C)=O)[C@@H](OC(C)=O)[C@@H]1OC(C)=O,inactive,
CCCCCCCCCCCCc1ccccc1,inactive,
Oc1ccc2c(c1)-c1ccccc1C2,inactive,
Cn1c(=O)c2c(ncn2C)n(C)c1=O,inactive,
CC1(C)C(=O)N(Br)C(=O)N1Br,inactive,
CN(C)c1ccc(N=NS(=O)(=O)O)cc1,inactive,
CC(C)=CCCC(C)=CC=O,inactive,
CC(C)=CCC/C(C)=C/CO,inactive,
O=P(OC(CCl)CCl)(OC(CCl)CCl)OC(CCl)CCl,inactive,
O=C(O)CC(O)C(=O)O (stereo not given),inactive,
CC(C)CCCCCCCOC(=O)CCCCC(=O)OCCCCCCCC(C)C,inactive,
CC(C)CC(C)(O)C#CC(C)(O)CC(C)C (stereo not given),inactive,
CCOC(=O)CC(CC(=O)OCC)(OC(C)=O)C(=O)OCC,inactive,
CC[C@H](C)C(=O)O[C@H]1C[C@@H](C)C=C2C=C[C@H](C)[C@H](CC[C@@H]3C[C@@H](O)CC(=O)O3)[C@H]21,inactive,
